In the library only some 1.4% were active in any assay of this set; here they are far more common.
NPR2 activator – human GC-B receptor activators, primary screen, HEK293 GC-B cells, cGMP TR-FRET, EC30 CNP; Atrial natriuretic peptide receptor 2 (Homo sapiens), P20594; 0% at EC30 CNP, 100% saturating CNP; activation, % at 10 µM; 370,000 tested, 0.11% active; AID 1920062, 2024;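 active means activation at 10 µM reaching about 35% in either raw or pattern-adjusted values, limit read from the data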
A3A deaminase – APOBEC3A ssDNA deaminase inhibitors, primary screen, selectivity assay for APOBEC3G inhibitor project, biochemical, FAM/TAMRA oligo cleavage fluorescence. DNA dC->dU-editing enzyme APOBEC-3A (Homo sapiens), P31941. recombinant A3A, FAM/TAMRA ssDNA deamination fluorescence. inhibition, % at 20 µM. 330,000 tested, 0.41% active. AID 493011, 2011;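 active means at least 40% inhibition at 20 µM here, with at most 30% in a related deaminase screen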;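 further: plate controls were A3A with DMSO for no effect and wells lacking A3A enzyme for full effect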
FAS-TE inh – FAS thioesterase domain inhibitors, primary screen, biochemical, fluorescence intensity, uHTS; inhibition, % at 15 µM; recombinant FAS-TE, OMFH fluorogenic substrate, fluorescence endpoint; 360,000 tested, 0.67% active;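 active means compounds whose normalised, plate-corrected inhibition of enzyme fluorescence in the single-dose primary screen is 50% or more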;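 further: 0% = DMSO with enzyme and 100% = substrate without enzyme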
GC-A act – GC-A stimulated cGMP production enhancers – HEK293 GC-A cells, cGMP TR-FRET, EC30 ANP, primary screen; Atrial natriuretic peptide receptor 1 (Homo sapiens), P16066; 0% at EC30 ANP, 100% saturating ANP; activation, % at 10 µM; 370,000 tested, 0.14% active; AID 1671463, 2021; in the data active means activation above about 40%
A3G deaminase – APOBEC3G DNA deaminase inhibitors, primary screen, biochemical, fluorescence, single-stranded DNA substrate, uHTS; inhibition, % at 20 µM; 330,000 tested, 0.28% active; recombinant A3G, ssDNA deamination FAM/TAMRA fluorescence;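 active means inhibition of at least 40% at 20 µM, with no more than 30% in the related APOBEC3A deaminase screen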;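 further: plate controls were DMSO wells with A3G for no effect and wells lacking A3G enzyme for full effect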
Active calls of the source: *; / = not tested or not shown.

SMILES	NPR2 activator	A3A deaminase	FAS-TE inh	GC-A act	A3G deaminase
CCOC(=O)[C@@]12CN(C(=O)OC(C)(C)C)CC=C1N(Cc1ccc(OC)cc1)C(=O)[C@H]2CC(=O)NCCc1ccccc1OC	-4	/	/	-2	/
COc1ccc(C2CC(=O)N3CN(c4ccccc4F)CSC3=C2C#N)cc1OC (stereo not drawn)	-9	-3	5	1	46*
COCCn1c(SCC(=O)NC(=O)NC(C)C)nc2ccccc21	-3	-1	-10	42*	-6
CC(c1ccccc1)N1CC[C@H]2C=CC[C@@H](C(=O)Nc3cccc(Cl)c3)[C@H]2C1=O (stereo partly drawn)	-5	/	/	-1	/
Oc1ccccc1-c1n[nH]c(=S)n1Cc1ccco1	-6	-2	-7	3	41*
COC(=O)C1CN(CCc2ccccc2)CCS(=O)(=O)N1Cc1ccc(C(F)(F)F)cc1 (stereo not drawn)	0	/	/	-2	/
COc1ccc(Nc2c(-c3ccco3)nc3ccc(C)cn23)cc1	36*	1	-2	31	-3
CC(C)(C)OC(=O)[C@H](Cc1ccccc1)NC(=O)c1ncn2c1c(=O)[nH]c1ccc(Br)cc12	39*	/	-13	19	/
CC[C@@]1(O)C(=O)OCc2c1cc1n(c2=O)Cc2cc3c(CN(C)C)c(O)ccc3nc2-1	14	-9	-82	53*	-8
N#CC1=C(N)SC(N)=C(C#N)C1CCc1ccccc1	0	-1	-121	3	-4
CCOC(=O)c1ccc(NC(=O)OC[C@@H]2CSCCS(=O)(=O)N2)cc1	4	/	/	4	/
CCn1c2ccccc2c2cc(NC(=O)COC(=O)c3ccc(F)cc3F)ccc21	2	/	/	0	/
CCOc1ccc(-n2c(SCC(=O)Nc3ccc(S(=O)(=O)Nc4nccs4)cc3)nnc2-c2ccncc2)cc1	1	/	/	-1	/
CCCOc1ccc(F)cc1-c1cc(C(=O)Nc2ccc(OC)cc2C)[nH]n1	62*	/	18	58*	/
CC(C)c1ccc(Nc2nnc(SC3CCOC3=O)s2)cc1 (stereo not drawn)	14	0	9	65*	-3
Cc1c[nH]c2cccc(-c3ccc4c(c3)OCO4)c12	-1	/	/	-1	/
CCc1ccc2[nH]c3nc(C)cc(C)c3c(=O)c2c1	37*	2	-5	41*	-3
Cc1ccc(Cn2c(=N)c(C(=O)NCc3ccco3)cc3c(=O)n4ccccc4nc32)cc1	12	4	20	53*	7
COc1ccc(NC(=O)c2cc(-c3cc(Cl)ccc3OC)n[nH]2)c(C)c1	88*	/	20	75*	/
Cc1cccc(-c2n[nH]c(=S)n2/N=C/C=C/c2ccco2)c1	-10	52	5	-11	54
CCCCNS(=O)(=O)CC1NCCc2ccccc21 (stereo not drawn)	2	/	/	4	/
C=CCNc1nnnc2c1sc1nc(N3CCOCC3)c3c(c12)CCCC3	58*	-4	1	50*	-6
O=C(OCc1cn(Cc2ccc(F)cc2F)nn1)N1CCOCC1	0	/	/	-1	/
O=C(CSc1nnc(-c2cccnc2)n1Cc1ccco1)Nc1ccc(Cl)c(Cl)c1	-17	/	/	-13	/
COc1cc(C(C)=O)ccc1Oc1ncnc2c1cnn2-c1cccc(Cl)c1	-5	1	3	3	-4
N#CC1=C(N)SC(N)=C(C#N)C1Cc1ccccc1	4	-5	-73	4	48*
Cc1ccc(-c2nnc(SCC(=O)Nc3cccnc3Cl)n2N)cc1	-2	-2	-8	-2	-8
Cc1nc(N2CCCCC2C)c2nnn(Cc3ccccc3)c2n1 (stereo not drawn)	6	/	/	6	/
Cc1ccc(C(=O)CCS(=O)(=O)c2ccc(Br)cc2)cc1	-5	-1	-2	46*	-2
